# Sampled rows, rich in hits. Any-hit rate of the full collection: about 4.3%.
# GLP1R ag: qHTS of GLP-1 Receptor Agonists. Glucagon-like peptide 1 receptor (Homo sapiens), P43220. HEK293 GLP-1R CRE-luciferase, luminescence, 4-6 h; cells express a hypersensitive GLP-1R form. Potency, µM (top dose mostly 45.6 µM), most hits filed as activators. 380,000 compounds, 0.007% hits. AID 624172, 2012
# GLP1R inv ag: qHTS of GLP-1 Receptor Inverse Agonists (Inhibition Mode). HEK293 GLP-1R CRE-luciferase, luminescence, 24 h; GLP-1R form is constitutively active. 410,000 compounds, 1.6% hits. Glucagon-like peptide 1 receptor (Homo sapiens), P43220. Potency, µM (highest dose often 38.3 µM), actives largely listed as inhibitors. AID 624417, 2012; note: nearly all actives have a fitted effect of over 55% in size
#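 Seeding at 200 cells/uL, 12 h culture, 24 hr compound treatment, then luciferase reagent and a luminescence read; cells are HEK293 stably expressing a constitutively active GLP-1R plus cAMP-responsive luciferase.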
# D3 ag: qHTS of D3 Dopamine Receptor Agonist: qHTS; D(3) dopamine receptor (Homo sapiens), P35462; D3R DiscoveRx beta-arrestin cells, luminescence, 90 min; max activation, %; 410,000 compounds, 0.58% hits; AID 652048, 2013; in the data active = max activation above about 30%
# Target sequence (P35462 whole entry, looked up): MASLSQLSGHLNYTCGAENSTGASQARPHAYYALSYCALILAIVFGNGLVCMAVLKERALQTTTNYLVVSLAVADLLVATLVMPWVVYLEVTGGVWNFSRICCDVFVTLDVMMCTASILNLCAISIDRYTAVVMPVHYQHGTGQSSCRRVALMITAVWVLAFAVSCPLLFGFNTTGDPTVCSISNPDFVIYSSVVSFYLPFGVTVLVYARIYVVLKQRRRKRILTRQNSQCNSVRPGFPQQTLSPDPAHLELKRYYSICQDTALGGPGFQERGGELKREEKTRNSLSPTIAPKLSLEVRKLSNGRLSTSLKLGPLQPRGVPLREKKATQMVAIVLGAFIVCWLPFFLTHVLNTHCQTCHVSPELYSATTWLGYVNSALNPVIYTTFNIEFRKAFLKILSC
#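 Agonist-mode cell screen: cells plated at 1500/well and incubated overnight at 37 °C, then exposed to library compounds for 90 min at 37 °C. Detection reagent was added for 30–60 min at room temperature, and luminescence was read.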
# D3 antag: qHTS of D3 Dopamine Receptor Antagonist: qHTS; D3R cells, DiscoveRx beta-arrestin luminescence, antagonist mode; hits give low values; max response, negative = inhibition, %; D(3) dopamine receptor (Homo sapiens), P35462; AID 652054, 2013; 360,000 compounds, 2.5% hits; in the data active = max response below about -50%; inconclusive = no clear call, values can overlap the other calls
#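 Cells expressing the human receptor were seeded at 1500 cells/well, incubated overnight at 37 degrees C in 5% CO2, then exposed to library compounds with dopamine controls for 90 minutes at 37 degrees C before luminescent detection.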
# Numbers stand for hits; 0 = inactive; ? = inconclusive; - = not tested or not shown; [ ] = another dose, or the depositor's remark. Unless noted, calls come from the whole dose curve; as a rule, active = well fitted curve in the direction sought with a large enough effect; inconclusive = small, poorly fitted or top-dose-only effect, or another doubt; inactive = no such curve, though single readings can be large; an effect the other way counts as inactive or inconclusive.
SMILES,GLP1R ag,GLP1R inv ag,D3 ag,D3 antag
Cc1ccccc1CC(=O)Nc1ccc2c(c1)c(=O)n(C)n2-c1ccccc1F,0,?,0,0
COc1ccc(NC(=O)Cc2csc(COc3cccc(C)c3)n2)c(OC)c1,-,?,0,-
CC1(C(=O)NC2CCN(Cc3ccccc3)CC2)CCN1Cc1ccc2ccccc2c1 (configuration not stated),0,?,0,-97
Nc1c(C(=O)Nc2ccccc2Cl)c2ccccn2c1C(=O)c1ccc(Cl)cc1,-,0,0,-
O=C(NC1CCCCC1)c1ccc(CSc2nc3cccnc3n2Cc2cccc(F)c2)cc1,-,?,0,-
CO/N=C(/C(=O)N[C@@H]1C(=O)N2C(C(=O)O)=C(C[n+]3ccc(N)n3CCO)CS[C@H]12)c1csc(N)n1,0,-,-,-
COc1cccc(NC(=O)C2CCN(c3nc4ccccc4nc3C(F)(F)F)CC2)c1,-,0,31.8,-
FC(F)(F)c1cccc(N2CCN(Cc3cccnc3)CC2)c1,0,0,0,-73.7
COC(=O)c1cc(=O)n(Cc2cccs2)c(=Nc2ccc(F)cc2)s1,0,3.5µM,0,?
COc1cc(CN2CCN(C(O)(c3ccccc3)c3ccccc3)CC2)cc(OC)c1OC,0,?,0,-72
CCOc1ccc(S(=O)(=O)Nc2ccc(-c3ccc(N4CCCC4)nn3)cc2)cc1,-,0,0,-
COc1ccc(NC(=O)CC2C(=O)N(c3ccccc3)C(=O)N2Cc2cccnc2)cc1 (configuration not stated),-,0,0,-
COc1ccc(NC(=S)N(CCCN2CCCCC2)Cc2cccs2)cc1,0,?,0,-87
N#Cc1cccc(NC(=O)CCNS(=O)(=O)c2ccc3c(c2)CCN3C(=O)C2CC2)c1,0,0,0,-
Cc1c(C)c2c(c(C)c1OC(=O)CCC(=O)OCCO)CC[C@@](C)(CCC[C@H](C)CCC[C@H](C)CCCC(C)C)O2,-,-,0,-
CCN(CC)c1ccc(NC(=O)C2CCCC2)cc1,0,0,0,0
COc1cc(NC(=O)c2ccc(-n3cnc4cccnc43)cc2)cc(OC)c1,0,0,0,-
N#Cc1c(NC(=O)c2ccc(Cn3cc(Br)cn3)o2)sc2c1CCCCC2,0,?,0,0
O=C(CCN1C(=O)c2ccccc2C1=O)Nc1ccccc1C(F)(F)F,0,0,0,0
COCCn1c(C)cc(C(=O)COC(=O)c2cccc(O)c2)c1C,0,0.89µM,0,0
Cc1cc(OCCOCCN2CCCC2)ccc1C(C)C,0,?,0,-58.2
O=C(c1ccccc1Sc1ccccc1[N+](=O)[O-])N1CCCCC1,0,0,0,0
COCCCNCCOc1cc(C(C)C)ccc1C,0,0,0,-66.3
CC(C)COc1cccc(C(=O)Nc2ccc(-c3nc4ncccc4o3)cc2)c1,-,0,0,-
C/C(=N\NS(=O)(=O)c1ccc(C)c([N+](=O)[O-])c1)c1ccc2c(c1)OCO2,0,0,0,0
SMILES,GLP1R ag,GLP1R inv ag,D3 ag,D3 antag
CCOC(=O)c1noc2nc(C)n(CC(=O)Nc3ccc(OC)c(Cl)c3)c(=O)c12,0,0,0,-
CC1=C(C(=O)Nc2ccc(Cl)cc2)C(c2cccs2)n2nc(SCc3cccc(Cl)c3)nc2N1 (configuration not stated),0,0,0,-
Cc1cccc(Nc2nnc(SC/C(O)=C(\C#N)c3nc4ccccc4[nH]3)s2)c1C,0,0,33,0
OC1CCCN(Cc2nc(Cc3ccccc3Cl)no2)C1 (configuration not stated),0,0,0,0
CCC(=O)N1Cc2cc(C(=O)Nc3nccs3)nc(-c3cccc(-c4ccccc4OC)c3)c2[C@H]1CCO,0,?,61,0
Cc1ccc(NC(=O)CSc2nc3c(c(=O)[nH]2)CCC3)cc1Cl,-,0,0,-
O=C(CCC(=O)Nc1cccc(Cl)c1)N/N=C/c1cc([N+](=O)[O-])ccc1O,0,0[7.66 µM],0,-62
CCn1c(=NC(=O)c2cccc(N3C(=O)CCC3=O)c2)sc2c(C)ccc(OC)c21,?,0,0,0
O=C1C2C3C=CC(CC3)C2C(=O)N1/N=C/c1ccccc1O (configuration not stated),?,0,0,-64.8
Cc1ccc2ncc(C(=O)c3ccc(C)c(C)c3)c(S(=O)(=O)c3ccc(F)cc3)c2c1,-,12.6µM,0,-
COC(=O)c1ccc(/C=C(\C#N)C(=O)NC(C)c2ccccc2)cc1 (configuration not stated),0,?,0,-55.5
COC(=O)c1ccc(/C=N/NS(=O)(=O)c2cc(C)ccc2C)cc1,0,0,0,-81.5
O=C(Cn1c(=O)nc(-c2ccccc2)c2ccccc21)Nc1cccc(C(F)(F)F)c1,-,0,0,-
CC(C)C[C@H]1CNC(=S)N1C[C@H]1CCCN1C[C@H](CC(C)C)N1C[C@H](Cc2ccc(O)cc2)N(CC2CCCCC2)C1=S,0,?,0,0
COc1ccc(C(=O)NCC2(c3ccccc3)CCCC2)c(OC)c1,?,3.2µM,0,0
COC(=O)N/N=C/c1ccccc1,0,0,42,0
O=C(c1ccco1)N1CCN(c2ncnc3scc(-c4ccc(Cl)cc4)c23)CC1,0,0,0,0
COC(=O)CN1C(c2ccc(OC)cc2)=Nc2ccc(Cl)cc2C1c1ccccc1 (configuration not stated),0,?,0,-60
CC1NC(=O)C(N)CNC(=O)C(C2CCN=C(N)N2)NC(=O)/C(=C/NC(N)=O)NC(=O)C(CNC(=O)CC(N)CCCN)NC1=O (configuration not stated),0,-,-,-
Cc1ccc(C(=O)NCC2(c3ccccc3)CCCC2)cc1,0,2.5µM,0,0
Cc1cccc(CN(Nc2ccccc2)c2ccccc2)n1,0,10µM,0,0
COCC1CCCN(Cc2nc(C(c3ccccc3)c3ccccc3)no2)C1 (configuration not stated),0,?,0,0
CCc1cccc(C)c1NC(=O)CCS(=O)(=O)c1ccc2c(c1)oc(=O)n2C,-,0,0,-
c1csc(C2Nc3cccc4cccc(c34)N2)c1,0,0,0,-70
Cc1ccc(N2CC(C(=O)NCc3nnnn3-c3ccc(C)c(C)c3)CC2=O)cc1C (configuration not stated),-,0,0,-
SMILES,GLP1R ag,GLP1R inv ag,D3 ag,D3 antag
COc1ccccc1NC(=S)NNC(=O)c1nn(C)c(C)c1Br,0,0,0,0
C/C(=N\NC(=O)c1cc(C)nc2ccccc12)c1ccccn1,0,?,0,-74
COc1ccc(NC(=O)CCc2nnc3n(C)c(=O)c4sccc4n23)cc1Cl,-,0,0,-
c1ccc(N2CCN(c3ncnc4[nH]ncc34)CC2)cc1,-,0,0,-
O=C(Nc1ccc(F)cc1)Nc1ccc(S(=O)(=O)N2CCCC2)cc1,0,8.9µM,0,0
O=C(c1ccccc1)N1CCCCC(Sc2nnnn2-c2ccccc2)C1=O (configuration not stated),0,0,0,-60

# Compound activity: PubChem, National Center for Advancing Translational Sciences (NCATS)
